Screens from PubChem.
EPAC2 agonist = qHTS for Agonist of cAMP-regulated guanine nucleotide exchange factor 4 (EPAC2): primary screen | Rap guanine nucleotide exchange factor 4 (Homo sapiens), Q8WZA2 | EPAC2 activation, biochemical qHTS; response scale: 100% = 6.5 mM cAMP response | Potency, µM (doses to about 154 µM), for the others: at the highest dose activation, actives largely listed as activators | 0.079% of 360,000 active | AID 720711, 2013; note: potency is the fitted concentration of half-maximal effect; nearly all actives have a fitted effect of over 50% in size
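Compounds were added across a concentration range to EPAC2 (100 nM), RAP1B-BODIPY-GDP (250 nM) and GDP (50 uM). After 5 min at room temperature, fluorescence was recorded at 5-min intervals for 30 min.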
EPAC1 agonist = qHTS for Agonist of cAMP-regulated guanine nucleotide exchange factor 3 (EPAC1): primary screen; AID 720707, 2013; Potency, µM (highest dose often 154 µM), without a hit: top-dose activation, actives largely listed as activators; 0.073% of 360,000 active; EPAC1 agonist qHTS, biochemical assay; response scale: 100% = response to 6.5 mM cAMP; Rap guanine nucleotide exchange factor 3 (Homo sapiens), O95398; note: potency is the fitted concentration of half-maximal effect; nearly all actives have a fitted effect of over 60% in size
Target sequence (O95398 whole entry, looked up): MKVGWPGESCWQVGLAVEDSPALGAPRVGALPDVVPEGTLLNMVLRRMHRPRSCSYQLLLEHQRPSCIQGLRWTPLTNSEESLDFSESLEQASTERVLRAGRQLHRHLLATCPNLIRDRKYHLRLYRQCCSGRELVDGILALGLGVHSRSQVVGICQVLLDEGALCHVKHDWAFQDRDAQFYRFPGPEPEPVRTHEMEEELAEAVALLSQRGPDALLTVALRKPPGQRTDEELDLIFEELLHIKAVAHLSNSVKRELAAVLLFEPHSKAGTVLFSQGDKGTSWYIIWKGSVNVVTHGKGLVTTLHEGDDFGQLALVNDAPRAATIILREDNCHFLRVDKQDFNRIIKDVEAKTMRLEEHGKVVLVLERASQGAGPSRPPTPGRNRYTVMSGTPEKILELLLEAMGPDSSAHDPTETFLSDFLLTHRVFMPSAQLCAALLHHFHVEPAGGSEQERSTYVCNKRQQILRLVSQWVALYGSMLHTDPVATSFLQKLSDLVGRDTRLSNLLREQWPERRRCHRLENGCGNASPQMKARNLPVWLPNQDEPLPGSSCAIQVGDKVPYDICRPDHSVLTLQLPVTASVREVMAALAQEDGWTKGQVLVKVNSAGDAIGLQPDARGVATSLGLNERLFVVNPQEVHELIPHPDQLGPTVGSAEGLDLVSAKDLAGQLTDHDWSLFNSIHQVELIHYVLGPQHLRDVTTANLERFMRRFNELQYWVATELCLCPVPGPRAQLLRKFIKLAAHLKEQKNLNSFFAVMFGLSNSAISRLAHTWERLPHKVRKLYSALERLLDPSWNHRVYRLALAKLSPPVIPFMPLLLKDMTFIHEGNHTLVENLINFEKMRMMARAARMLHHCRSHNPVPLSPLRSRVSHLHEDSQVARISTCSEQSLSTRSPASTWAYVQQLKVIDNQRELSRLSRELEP
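Nucleotide exchange assay: 100 nM EPAC1 with 250 nM Rap1B loaded with BODIPY-GDP and 50 uM GDP, room temperature. Fluorescence (480/540 nm) read every 5 min for 30 min; signal change normalized to 6.5 mM cAMP as full agonist.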
EPAC2 antag = qHTS for Antagonist of cAMP-regulated guanine nucleotide exchange factor 2 (EPAC2): primary screen. Potency, µM (doses to about 114 µM), without a hit: at the top dose activity, negative = inhibition, most hits filed as inhibitors. 0.18% of 360,000 active. AID 720708, 2013. Rap guanine nucleotide exchange factor 4 (Homo sapiens), Q8WZA2. EPAC2 GEF exchange of Rap1B-BODIPY-GDP, fluorescence; note: potency is the fitted concentration of half-maximal effect; % is set by controls: 0 for no effect and ±100 for the full control effect; nearly all actives have a fitted effect of over 45% in size
PKM2 act = qHTS Assay for Activators of Human Muscle isoform 2 Pyruvate Kinase. purified PKM2, Kinase-Glo ATP luminescence, activation; response scale: 0% is enzyme alone, no compound. Potency, µM (highest dose often 57.5 µM), for inactives: top-dose activation, most hits filed as activators. 0.34% of 260,000 active. AID 1631, 2009; note: potency is the fitted concentration of half-maximal effect; % is set by controls: 0 for no effect and ±100 for the full control effect; nearly all actives have a fitted effect of over 55% in size
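Purified hPK-M2 (>95%) run at intermediate activity with 0.1 mM ADP and 0.5 mM PEP in 50 mM imidazole pH 7.2, KCl, MgCl2; 1 h room temperature. ATP formed read by Kinase-Glo luminescence; normalized to uninhibited and no-enzyme controls.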
IL2 activator = qHTS of IL-2 Activators | IL-2 activation reporter assay, cell-based qHTS; stimulated with anti-CD3/CD4/CD28 beads; in transgenic mouse T cells | activation, % (series mostly up to about 46 µM) | 0.065% of 360,000 active; in the data active = activation above about 50%; inconclusive = mostly about 30% to 49%; note: 0% is about no effect
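Unstimulated transgenic mouse T cells; 60-min compound exposure; bead-based TCR/CD4/CD28 stimulation; 18 h culture, 37 degrees C; dual fluorescence (EGFP, DsRed) plate cytometry.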
EPAC1 antagonist = qHTS for Antagonist of cAMP-regulated guanine nucleotide exchange factor 3 (EPAC1): primary screen; Rap guanine nucleotide exchange factor 3 (Homo sapiens), O95398; EPAC1 GEF assay, Rap1b-BODIPY-GDP exchange fluorescence; Potency, µM (highest dose often 115 µM), for inactives: at the highest dose activity change, negative = inhibition, actives largely listed as inhibitors; 0.14% of 360,000 active; AID 720709, 2013;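 note: potency is the fitted concentration of half-maximal effect; plate controls were vehicle for no effect and positive control for full effect; nearly all actives have a fitted effect of over 50% in size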
Active calls of the source: *; ? = inconclusive; . = not tested or not shown; [ ] = remark or other dose. Sampled rows, rich in hits. Any-hit rate of the full collection: about 0.64%. Unless noted, calls come from the whole dose curve; as a rule, active = well fitted curve in the direction sought with a large enough effect; inconclusive = small, poorly fitted or top-dose-only effect, or another doubt; inactive = no such curve, though single readings can be large; an effect the other way counts as inactive or inconclusive.

SMILES	EPAC2 agonist	EPAC1 agonist	EPAC2 antag	PKM2 act	IL2 activator	EPAC1 antagonist
CN1OC[C@@H]2CN(C(=O)C(C)(C)C)[C@H](c3ccc(-c4cc5ccccc5o4)cc3)C[C@@H]21	13%	-13%	6%	.	-4	-8%
C/C(=N\Nc1ncnc2sc(C)c(C)c12)c1ccccn1	-1%	-4%	-9%	.	122*	-29%
COc1ccc(Cn2nnnc2CN(Cc2cc3ccc(C)cc3[nH]c2=O)C2CCCC2)cc1	6%	7%	-2%	-1%	55*	-10%
CC(=O)N(c1cccc(C)c1)C1SC(=O)N(c2ccccc2)C1=O (configuration not stated)	6%	-4%	11%	0.4µM*	1	-2%
CC1(C(=O)Nc2ccc(Cl)c(Cl)c2)CCN1C(=O)CC1CCCC1 (configuration not stated)	5%	-11%	-20%	.	0	-17%
O=C(Nc1ccc(-c2nc3ccc(NC(=O)c4cccs4)cc3[nH]2)cc1)c1cccs1	?	11%	50µM*	-4%	-1	?
Cc1sc2ncn(CC(=O)NCc3ccco3)c(=O)c2c1-c1ccc(F)cc1	-2%	1%	0%	1%	1	-21%
Nc1c(C(=O)c2ccccc2)sc2nsc(SCCN3CCOCC3)c12	?	89µM*	1%	1%	5	25%
COc1ccc(OC)c(NC(=O)CSc2nc(O)cc(=O)n2CC(C)C)c1	-2%	-12%	12%	.	1	56µM*
Cn1cc(C2=C(c3ccc(Cl)cc3Cl)C(=O)NC2=O)c2ccccc21	100µM*	-47%	15%	-22%	5	?
Cc1ccc(C(=O)NCc2nnc3c(C(F)(F)F)cc(Cl)cn23)o1	-3%	-13%	4%	1%	-3	-1%
Cc1noc(C)c1COc1ccccc1C(=O)NCCc1ccc(S(N)(=O)=O)cc1	2%	2%	8%	-3%	0	5%
COc1cccc(CN2CCN(c3ccc(F)cc3)C2=O)c1	4%	-2%	8%	28µM*	-3	-13%
COC(=O)c1sc(N2C(=O)C(=O)/C(=C(/O)c3ccccc3)C2c2ccco2)nc1C (configuration not stated)	-4%	-4%	2%	15%	-1	-3%
COc1ccc(OC)c(/C=C2\SC(=S)N(NS(=O)(=O)c3ccc(C)cc3)C2=O)c1	9%	9%	?	.	1	56µM*
C=C(C)C(=O)Nc1cccc(C2=NOC3(C2)C[C@@H](C(N)=O)N(C(=O)/C=C/C=C/C)C3)c1 (some centres not stated)	-2%	18%	8%	13µM*	0	-21%
O=C(CN1CCN(S(=O)(=O)/C=C/c2ccccc2)CC1)Nc1ccccc1N1CCOCC1	8%	1%	?	-2%	-5	0%
CN1CCN(C2=C(Cl)C(=O)c3ccccc3C2=O)CC1	26%	5%	?	.	-3	28µM*
CN(Cc1ccccc1)C(=O)COc1ccc(C(C)(C)C)cc1	1%	-6%	-14%	.	0	-27%
CCOC(=O)c1c(-c2ccccc2)csc1NC(=O)/C(C#N)=C/c1ccc(O)c(OC)c1	-9%	8%	-30%	16%	58*	-2%
C[C@H](CO)N1C[C@H](C)[C@@H](CN(C)S(=O)(=O)c2cccc(F)c2)Oc2ncc(Br)cc2C1=O	-10%	-5%	4%	.	-3	5%
O=C(O)c1cc(O)c2c(c1)[C@@H]([C@H]1c3cc(C(=O)O)cc(O)c3C(=O)c3c(O[C@@H]4O[C@H](CO)[C@@H](O)[C@H](O)[C@H]4O)cccc31)c1cccc(OC3O[C@H](CO)[C@@H](O)[C@H](O)[C@H]3O)c1C2=O (some centres not stated)	8%	5%	?	.	0	?
CCOC(=O)c1c(-c2ccc(C)o2)csc1NC(=O)COC(=O)c1cccs1	5%	9%	0%	3.2µM*	-1	-2%
CN1CCN(S(=O)(=O)c2ccc3c(c2)OCCO3)CC1	-1%	9%	-3%	11%	3	15%
O=C(C[C@@H]1CC[C@@H]2[C@H](COC[C@H](O)CN2C(=O)Nc2ccc(F)cc2)O1)NCCc1ccncc1	10%	-2%	1%	.	0	-20%
SMILES	EPAC2 agonist	EPAC1 agonist	EPAC2 antag	PKM2 act	IL2 activator	EPAC1 antagonist
Cc1ccc2cc(CN(C)S(C)(=O)=O)c(=O)[nH]c2c1	16%	14%	2%	7%	1	-18%
Cc1ccccc1NC1c2ccccc2C(=O)N1Cc1ccco1 (configuration not stated)	8%	-10%	32µM*	20%	0	3%
CCCCNS(=O)(=O)c1ccc2nc(SCC(=O)c3ccc(C#N)cc3)[nH]c2c1	-31%	-7%	11%	22µM*	0	?
COC(=O)Cn1ncc2c3ccccc3n(C)c2c1=O	4%	-7%	-5%	9%	1	-14%
O=C(Cn1cnc2scc(-c3cccc([N+](=O)[O-])c3)c2c1=O)NCc1ccco1	-5%	1%	4%	0%	-4	56µM*
Cc1ccc(/C=C2\S/C(=N/S(=O)(=O)c3cccs3)NC2=O)cc1	-8%	-9%	?	-2%	1	40µM*
CC(CC(=O)Nc1ccc2c(c1)c(=O)n(C)n2-c1ccccc1F)c1ccccc1 (configuration not stated)	2%	7%	-27%	.	-1	-3%
COc1ccc(S(=O)(=O)N2CCN(S(=O)(=O)c3ccc4c(c3)OCCO4)CC2)cc1C	5%	3%	0%	3.5µM*	2	-23%
CNC(=S)N1N=C(c2ccc(C)cc2)CC1c1ccc(OC)cc1 (configuration not stated)	0%	14%	0%	22µM*	-1	1%
O=C(COC(=O)C1CC2CCCC(C1)C2=O)Nc1ccc(Cl)cn1 (configuration not stated)	-2%	-1%	0%	.	0	22%
CCOc1ccc(/C=C(\C#N)C(=O)NC2CC2)c(OCC)c1	2%	4%	-16%	.	0	-30%
